The values below come from ChEMBL document CHEMBL2218924, “A broad activity screen in support of a chemogenomic map for kinase signalling research and drug discovery” (Biochem J, 2013).

Test [1] has as its target Tyrosine-protein kinase SYK (Homo sapiens) (UniProt P43405). The settings on record: at 10 µM.
The target of test [2] is T1, Mitogen-activated protein kinase kinase kinase 7 (Homo sapiens) (UniProt O43318).
T1 sequence (whole entry): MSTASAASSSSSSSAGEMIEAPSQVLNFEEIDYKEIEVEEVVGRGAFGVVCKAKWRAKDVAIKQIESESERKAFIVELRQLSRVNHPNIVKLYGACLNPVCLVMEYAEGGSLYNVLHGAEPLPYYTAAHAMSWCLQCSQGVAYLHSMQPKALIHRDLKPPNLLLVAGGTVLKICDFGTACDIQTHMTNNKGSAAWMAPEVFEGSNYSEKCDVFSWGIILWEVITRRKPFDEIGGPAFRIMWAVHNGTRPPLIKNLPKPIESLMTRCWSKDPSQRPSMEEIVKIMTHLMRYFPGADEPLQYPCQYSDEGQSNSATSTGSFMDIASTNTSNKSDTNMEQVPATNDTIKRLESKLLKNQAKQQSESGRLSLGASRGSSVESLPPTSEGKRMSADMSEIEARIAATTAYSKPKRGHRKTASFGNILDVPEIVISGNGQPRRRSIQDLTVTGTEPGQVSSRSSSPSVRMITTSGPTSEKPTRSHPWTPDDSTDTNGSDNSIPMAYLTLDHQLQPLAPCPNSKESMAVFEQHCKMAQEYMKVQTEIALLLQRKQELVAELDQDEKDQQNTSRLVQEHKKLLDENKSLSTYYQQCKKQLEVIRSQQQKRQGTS
The settings on record: at 10 µM.

The target in test [3] is T2, Serine/threonine-protein kinase TAO1 (Homo sapiens) (UniProt Q7L7X3).
T2 sequence (whole entry): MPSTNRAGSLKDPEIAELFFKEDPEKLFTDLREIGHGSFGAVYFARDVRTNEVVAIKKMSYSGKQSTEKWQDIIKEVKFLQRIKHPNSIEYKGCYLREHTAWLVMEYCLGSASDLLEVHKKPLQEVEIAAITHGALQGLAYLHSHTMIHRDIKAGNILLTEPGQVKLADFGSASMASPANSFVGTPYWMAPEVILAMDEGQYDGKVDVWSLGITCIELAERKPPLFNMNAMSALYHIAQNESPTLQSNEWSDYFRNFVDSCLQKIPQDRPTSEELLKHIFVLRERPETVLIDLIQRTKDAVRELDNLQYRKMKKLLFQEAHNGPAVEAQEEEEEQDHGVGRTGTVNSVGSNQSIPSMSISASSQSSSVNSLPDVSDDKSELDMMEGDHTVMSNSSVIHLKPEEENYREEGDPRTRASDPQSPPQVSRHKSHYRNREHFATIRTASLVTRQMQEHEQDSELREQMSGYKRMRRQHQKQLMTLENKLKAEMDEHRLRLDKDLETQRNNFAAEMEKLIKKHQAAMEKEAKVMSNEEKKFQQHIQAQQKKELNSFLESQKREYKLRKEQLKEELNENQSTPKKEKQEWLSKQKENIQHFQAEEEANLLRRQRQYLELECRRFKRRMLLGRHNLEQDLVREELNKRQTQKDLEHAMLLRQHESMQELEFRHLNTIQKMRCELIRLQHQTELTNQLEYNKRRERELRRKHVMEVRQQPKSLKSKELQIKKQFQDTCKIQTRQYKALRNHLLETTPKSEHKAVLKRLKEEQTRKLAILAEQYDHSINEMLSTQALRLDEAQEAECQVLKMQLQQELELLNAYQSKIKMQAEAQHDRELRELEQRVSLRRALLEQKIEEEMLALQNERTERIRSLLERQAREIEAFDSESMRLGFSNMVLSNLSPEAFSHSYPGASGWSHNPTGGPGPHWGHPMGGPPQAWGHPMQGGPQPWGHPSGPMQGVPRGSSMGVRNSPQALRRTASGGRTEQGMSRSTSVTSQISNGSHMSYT
The settings on record: at 1 µM.

Test [4] addresses T2, Serine/threonine-protein kinase TAO1 (Homo sapiens). The settings on record: at 10 µM.
Test [5] concerns the target T3, Serine/threonine-protein kinase TAO2 (Homo sapiens) (UniProt Q9UL54).
T3 sequence (whole entry): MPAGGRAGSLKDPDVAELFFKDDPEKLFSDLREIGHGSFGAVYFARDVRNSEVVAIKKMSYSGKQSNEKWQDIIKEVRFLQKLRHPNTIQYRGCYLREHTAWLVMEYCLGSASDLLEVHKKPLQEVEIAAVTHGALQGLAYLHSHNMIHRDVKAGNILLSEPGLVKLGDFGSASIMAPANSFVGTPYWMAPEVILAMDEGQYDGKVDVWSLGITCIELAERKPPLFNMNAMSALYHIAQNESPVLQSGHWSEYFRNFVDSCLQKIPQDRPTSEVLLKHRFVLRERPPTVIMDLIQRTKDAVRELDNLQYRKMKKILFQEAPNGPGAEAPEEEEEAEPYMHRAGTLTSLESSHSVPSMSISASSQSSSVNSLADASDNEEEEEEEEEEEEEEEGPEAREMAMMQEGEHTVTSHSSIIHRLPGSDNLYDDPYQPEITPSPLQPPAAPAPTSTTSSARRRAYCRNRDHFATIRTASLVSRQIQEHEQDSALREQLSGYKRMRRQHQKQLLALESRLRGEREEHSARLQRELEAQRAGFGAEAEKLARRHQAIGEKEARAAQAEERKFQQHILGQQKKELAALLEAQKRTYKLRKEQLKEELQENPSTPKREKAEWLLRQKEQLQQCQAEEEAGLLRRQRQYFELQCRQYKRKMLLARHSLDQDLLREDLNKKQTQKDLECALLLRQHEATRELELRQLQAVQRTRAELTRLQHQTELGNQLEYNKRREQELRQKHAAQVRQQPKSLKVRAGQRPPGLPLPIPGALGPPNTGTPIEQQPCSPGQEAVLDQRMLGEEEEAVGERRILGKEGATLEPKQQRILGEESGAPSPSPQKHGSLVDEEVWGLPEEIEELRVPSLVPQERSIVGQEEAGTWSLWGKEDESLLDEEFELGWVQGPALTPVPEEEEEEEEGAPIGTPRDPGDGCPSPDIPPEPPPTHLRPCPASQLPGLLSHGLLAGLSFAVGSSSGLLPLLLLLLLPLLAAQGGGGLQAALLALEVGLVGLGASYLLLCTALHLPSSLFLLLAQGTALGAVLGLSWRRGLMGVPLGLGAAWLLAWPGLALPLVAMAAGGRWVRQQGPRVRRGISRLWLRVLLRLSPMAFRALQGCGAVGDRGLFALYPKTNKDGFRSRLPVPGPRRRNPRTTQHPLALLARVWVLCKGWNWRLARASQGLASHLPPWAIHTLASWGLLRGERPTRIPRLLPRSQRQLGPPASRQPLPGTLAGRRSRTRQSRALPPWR
The conditions noted are these: at 1 µM.

Test [6] deals with T3, Serine/threonine-protein kinase TAO2 (Homo sapiens). The settings on record: at 10 µM.
For test [7], the target named is T4, Serine/threonine-protein kinase TAO3 (Homo sapiens) (UniProt Q9H2K8).
T4 sequence (whole entry): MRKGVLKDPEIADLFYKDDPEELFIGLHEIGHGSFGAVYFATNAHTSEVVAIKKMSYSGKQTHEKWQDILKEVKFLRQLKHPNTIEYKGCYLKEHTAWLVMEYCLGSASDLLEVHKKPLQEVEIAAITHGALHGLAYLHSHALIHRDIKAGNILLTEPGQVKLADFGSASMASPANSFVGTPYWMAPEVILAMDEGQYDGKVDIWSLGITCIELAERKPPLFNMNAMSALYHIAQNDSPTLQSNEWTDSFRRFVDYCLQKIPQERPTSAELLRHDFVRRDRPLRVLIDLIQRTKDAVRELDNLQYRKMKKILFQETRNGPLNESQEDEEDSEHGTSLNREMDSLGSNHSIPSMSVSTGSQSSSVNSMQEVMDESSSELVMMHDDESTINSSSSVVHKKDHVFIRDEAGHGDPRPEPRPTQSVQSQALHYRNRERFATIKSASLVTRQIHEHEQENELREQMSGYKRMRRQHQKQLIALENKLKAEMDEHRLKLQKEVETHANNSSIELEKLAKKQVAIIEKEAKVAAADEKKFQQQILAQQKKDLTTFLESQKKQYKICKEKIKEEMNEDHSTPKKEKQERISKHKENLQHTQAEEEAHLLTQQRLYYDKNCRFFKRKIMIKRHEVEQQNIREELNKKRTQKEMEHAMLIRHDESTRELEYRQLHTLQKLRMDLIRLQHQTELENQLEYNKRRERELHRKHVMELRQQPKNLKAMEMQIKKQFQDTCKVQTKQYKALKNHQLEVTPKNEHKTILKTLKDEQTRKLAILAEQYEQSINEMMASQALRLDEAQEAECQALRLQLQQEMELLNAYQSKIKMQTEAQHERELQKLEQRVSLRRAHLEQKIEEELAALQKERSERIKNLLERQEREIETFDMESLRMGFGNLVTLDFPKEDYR
The conditions noted are these: at 1 µM.

Test [8] addresses T4, Serine/threonine-protein kinase TAO3 (Homo sapiens). The conditions noted are these: at 10 µM.
In test [9] the target is T5, Serine/threonine-protein kinase TBK1 (Homo sapiens) (UniProt Q9UHD2).
T5 sequence (whole entry): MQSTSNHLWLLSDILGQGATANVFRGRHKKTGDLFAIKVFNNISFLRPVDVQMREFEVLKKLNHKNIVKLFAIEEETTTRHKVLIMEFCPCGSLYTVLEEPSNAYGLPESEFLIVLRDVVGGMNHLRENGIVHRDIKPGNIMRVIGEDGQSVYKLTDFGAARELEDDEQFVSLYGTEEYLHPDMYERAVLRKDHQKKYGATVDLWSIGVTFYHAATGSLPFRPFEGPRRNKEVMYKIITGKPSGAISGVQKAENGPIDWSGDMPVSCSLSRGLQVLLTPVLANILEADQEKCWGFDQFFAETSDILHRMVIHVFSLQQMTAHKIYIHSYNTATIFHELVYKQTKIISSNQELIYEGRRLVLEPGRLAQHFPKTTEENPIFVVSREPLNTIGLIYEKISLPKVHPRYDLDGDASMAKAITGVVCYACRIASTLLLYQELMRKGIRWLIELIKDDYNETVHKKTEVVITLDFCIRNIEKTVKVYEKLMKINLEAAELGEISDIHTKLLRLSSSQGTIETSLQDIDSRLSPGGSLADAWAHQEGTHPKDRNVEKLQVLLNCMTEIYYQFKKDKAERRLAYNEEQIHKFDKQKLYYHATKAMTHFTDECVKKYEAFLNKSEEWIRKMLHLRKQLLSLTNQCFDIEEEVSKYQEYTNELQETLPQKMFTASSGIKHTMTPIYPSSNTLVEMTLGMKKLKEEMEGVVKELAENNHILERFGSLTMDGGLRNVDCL
The conditions noted are these: at 1 µM.

Consider `Ic1cccc(CSc2nnc(-c3ccncc3)o2)c1`, for which the residual activity in [1] was 96%; in test [2], 82%; in test [3], 63%; in [4], 47%; in test [5], 88%; in test [6] it was 85%. Also, the values for the residual activity in test [7], in [8] and in [9] were 93%, 89% and 15%, respectively.
